# The supplement of paper PMC10981050
# Values joined by “and” are separate entries in the source; they are usually repeats but may differ in a detail not shown here. Equal entries are not always repeated. Structures can show the parent of a compound that is named as a salt.
# How the values were obtained:
# Assay in all cases: cell viability relative to vehicle control; higher = less cytotoxic
# Settings in all cases: 10 µM
# K562 = test system: K562
# In short: (§1)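 CRISPR-edited SRSF2 P95 mutant and isogenic wild-type clones of four leukaemia lines were screened against Selleck bioactive, kinase and epigenetic probe libraries, with identity-inconsistent compounds removed. Compounds were acoustically dispensed into 384-well plates at a single 10 µM dose, with 2000 cells in 50 µL medium per well. After 48 h, supernatant was removed and CellTiter-Glo luminescence was read. Viability was expressed as percent of the on-plate DMSO vehicle control, analysed in Genedata Screener.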
# MARIMO = test system: MARIMO
# In short: as §1
# MOLM14 = test system: MOLM14
# In short: as §1
# OCI-AML2 = test system: OCI-AML2
# In short: as §1
Compound,cell viability (K562; SRSF2 genotype: SRSF2 P95H/wt),cell viability (K562; SRSF2 genotype: SRSF2 wt/wt) [%],cell viability (MARIMO; SRSF2 genotype: SRSF2 P95H/wt) [%],cell viability (MARIMO; SRSF2 genotype: SRSF2 wt/wt) [%],cell viability (MOLM14; SRSF2 genotype: SRSF2 P95H/wt) [%],cell viability (MOLM14; SRSF2 genotype: SRSF2 wt/wt) [%],cell viability (OCI-AML2; SRSF2 genotype: P95H/wt) [%],cell viability (OCI-AML2; SRSF2 genotype: wt/wt) [%]
CC(C)Oc1ccc(-c2nc(-c3cccc4c3CC[C@@H]4NCCO)no2)cc1C#N [Ozanimod (RPC1063)],34% and 30.5%,30.6,27.3,32.2,38.6,40.5,29,34.4
COC(=O)C1=CO[C@@H](O[C@@H]2O[C@H](CO)[C@@H](O)[C@H](O)[C@H]2O)[C@@H]2[C@H](C)O[C@@H](O)C[C@H]12 [Morroniside],93.4% and 87.6%,93,85.3,97.1,88.1,89.3,88.8,106
NNc1nncc2ccccc12 [Hydralazine hydrochloride],99.2% and 101%,96.3,97.6,101,98.1,99,106,87
CC1(C)C=Cc2cc(-c3coc4cc(O)ccc4c3=O)ccc2O1 [Corylin],78.5% and 85.9%,85.4,70.9,69.7,97,97.4,56.4,60.8
CCN(Cc1ccncc1)C(=O)C(CO)c1ccccc1 (stereo unspecified) [Tropicamide],102% and 103%,108,107,103,97.7,106,109,116
CC(C)(C)c1cc(C(C)(C)C)c(NC(=O)c2c[nH]c3ccccc3c2=O)cc1O [Ivacaftor (VX-770)],79.4% and 75.5%,76.1,101,111,85.7,87.5,91.7,86
NC(=O)N1CCC(CC(=O)N2CCC([C@H]3c4ncc(Br)cc4CCc4cc(Cl)cc(Br)c43)CC2)CC1,49.1% and 62.3%,52.4,44.8,45.7,37.4,35.7,38,32
Cc1ccccc1N=Nc1ccc(NC(=O)c2ccnn2C)c(C)c1,84.3% and 77.9%,88,82.3,87.2,102,95,73.1,74.5
O=C1NC(=O)/C(=C/c2ccc(-c3ccc(F)cc3O)o2)S1,94.7% and 95.1%,88.4,75.9,79.2,89.3,100,62.3,59
CCC(CC)CC1(C(=O)Nc2ccccc2SC(=O)C(C)C)CCCCC1,94.6% and 96.2%,103,96,97.5,90.1,95.5,83.2,85.5
Cc1cc(C(=O)NOCCO)c(Nc2ccc(I)cc2F)n(C)c1=O,79.1% and 88%,84.6,43.3,36.3,43.5,28.7,39.4,42.9
CC(C)=CCCC(C)=CCCC(C)=CCCC(C)=CCC1=C(C)C(=O)c2ccccc2C1=O [Vitamin K2],93.6% and 95.4%,102,82.8,92.6,87.7,101,88.6,89.1
C[C@H](N=C(NC#N)Nc1cccc2ncccc12)c1ccccc1,99.3% and 100%,97,104,107,97.6,98.4,108,112
C[C@H](CCC(=O)O)[C@H]1CC[C@H]2[C@@H]3C[C@H](O)[C@@H]4C[C@H](O)CC[C@]4(C)[C@H]3CC[C@]12C [Hyodeoxycholic acid (HDCA)],92.5% and 93.9%,88.6,87.5,94.3,93.5,97.5,93.1,97.4
COc1ccc(-c2oc3c(CC=C(C)C)c(O[C@@H]4O[C@H](CO)[C@@H](O)[C@H](O)[C@H]4O)cc(O)c3c(=O)c2O[C@@H]2O[C@@H](C)[C@H](O)[C@@H](O)[C@H]2O[C@@H]2OC[C@@H](O)[C@H](O)[C@H]2O)cc1 [Epmedin B],103% and 99.7%,102,105,93,110,102,103,99.5
Cc1ccc(S(=O)(=O)OCC(=O)Nc2ccc(C(=O)O)c(O)c2)cc1,95.9% and 95.6%,97.9,95.7,102,99.7,101,94.2,101
CC(C)(Cc1ccc2ccccc2c1)NC[C@@H](O)COc1cccc(Cl)c1C#N,10.7% and 3.37%,1.65,26.8,25.5,8.56,2.3,0.55,1.15
Cc1nn(C)c2c1C(c1ccc(C(F)(F)F)cc1)C(C#N)=C(N)O2 (stereo unspecified),101% and 106%,111,99.5,95,103,102,112,121
CNCCN(C)Cc1c[nH]nc1-c1ccc(O[C@H]2C[C@H](OCCC3CCOCC3)C2)cc1,90% and 92.8%,89.7,89,92.4,79.4,96.4,67.1,75.1
O=C1C(c2c(O)[nH]c3ccccc23)=Nc2ccccc21 [Indirubin],92.2% and 98.7%,87.3,92.3,87.8,87.5,87.9,91.8,92.9
C[C@@H]1O[C@@H](OC[C@H]2O[C@@H](Oc3cc(O)c4c(=O)cc(-c5ccc(O)cc5)oc4c3)[C@H](O[C@@H]3O[C@@H](C)[C@H](O)[C@@H](O)[C@H]3O)[C@@H](O)[C@@H]2O)[C@H](O)[C@H](O)[C@H]1O [ligustroflavone],103%,106,97.1,105,90.7,103,107,108

Compound,cell viability (K562; SRSF2 genotype: SRSF2 P95H/wt),cell viability (K562; SRSF2 genotype: SRSF2 wt/wt) [%],cell viability (MARIMO; SRSF2 genotype: SRSF2 P95H/wt) [%],cell viability (MARIMO; SRSF2 genotype: SRSF2 wt/wt) [%],cell viability (MOLM14; SRSF2 genotype: SRSF2 P95H/wt) [%],cell viability (MOLM14; SRSF2 genotype: SRSF2 wt/wt) [%],cell viability (OCI-AML2; SRSF2 genotype: P95H/wt) [%],cell viability (OCI-AML2; SRSF2 genotype: wt/wt) [%]
C#CCC(Cc1cnc2nc(N)nc(N)c2n1)c1ccc(C(=O)N[C@@H](CCC(=O)O)C(=O)O)cc1 (stereo partly specified) [Pralatrexate(Folotyn)],98.1% and 106%,45.8,109,108,102,73.9,98.6,104
CN1C(N)=N[C@](C)(c2cc(NC(=O)c3ccc(F)cn3)ccc2F)CS1(=O)=O [Verubecestat (MK-8931) Trifluoroacetat],97.5% and 98.8%,96.9,98.1,108,95.8,102,99.8,107
Cc1c(-c2ccc(O)cc2)n(Cc2ccc(OCCN3CCCCCC3)cc2)c2ccc(O)cc12 [Bazedoxifene HCl],1.11% and 0.75%,0.96,17.3,27.5,0.32,0.46,0.41,0.44
CC12CCC(O)CC1=CCC1C2CCC2(C)C(C(O)CC(O)(C(F)(F)F)C(F)(F)F)CCC12 (stereo unspecified),86.1% and 93.4%,98.3,97,90.3,76.7,91.8,71.3,76.3
CCCCCOC(=O)Nc1nc(=O)n([C@@H]2O[C@H](C)[C@@H](O)[C@H]2O)cc1F [Capecitabine (Xeloda)],102% and 99.8%,104,99.7,108,101,101,92.8,99.2
COc1cc(/C=C/C(=O)CC(=O)/C=C/c2ccc(O)c(OC)c2)ccc1O [Curcumin],90.9% and 87%,91.9,87.3,75.7,47.8,59.1,60.6,69.3
COC(=O)CCC(C)C1CCC2C3C(O)CC4CC(O)CCC4(C)C3CC(O)C12C (stereo unspecified) [Methyl Cholate],97.3% and 98.1%,101,104,112,55.6,89,102,81.8
CC(C)(C)NC(=O)c1cncn1C1CCN(c2ccc(-c3nnc(C(F)(F)F)o3)cn2)CC1,69% and 57.2%,63.8,53.1,64.5,56.7,45.7,8.34,20.6
CN[C@H]1CC[C@@H](c2ccc(Cl)c(Cl)c2)c2ccccc21 [Sertraline HCl],30.3% and 54.2%,52.8,41.7,48,32.7,42.9,26.2,37.5
O=C(O)c1ccc(Br)c(O)c1 [4-Bromo-3-hydroxybenzoic acid],105% and 104%,104,100,110,100,107,99.3,108
Nc1cccc(-c2cc3c(Oc4cccc(O)c4)ncnc3[nH]2)c1,28.4% and 39.8%,27.7,84.4,94.5,37.8,35.5,53.4,53.3
Cc1ccc(N(CC2=NCCN2)c2cccc(O)c2)cc1 [Phentolamine Mesylate],93% and 101%,92.5,90.3,95.2,102,103,102,86.7
O=[N+]([O-])c1ccc(Nc2nc(N3CCOCC3)nc(N3CCOCC3)n2)cc1,99% and 99.5%,95.7,95.7,95.8,112,99.8,107,116
CC1=CCC[C@H](C)C(=O)C[C@@H](C(C)C)C(=O)C1 [Curdione],93.2% and 88.9%,83.8,93.8,90.8,91.2,87.5,91,87.2
O=C1C(N(CO)C(=O)NCO)N(CO)C(=O)N1CO (stereo unspecified) [Diazolidinyl urea],96.3% and 98.6%,106,98.9,98.3,93.8,104,111,129
CCCc1cc(-c2nc(-c3ccc(C)cc3)cs2)ccn1 [Fatostatin],22.9% and 30.5%,39,46.2,36,51.6,35.5,34.2,35.4
COc1ccc(CC(=O)O)cc1OC [Homoveratrumic acid],92% and 79.3%,85.9,89.2,98.9,89.3,92.8,88.2,99
O=C(NC(NC(=S)Nc1ccc(F)c([N+](=O)[O-])c1)C(Cl)(Cl)Cl)C(c1ccccc1)c1ccccc1 (stereo unspecified),6.8% and 10.6%,17.6,35.5,30.2,1.5,4.68,1.61,4.06
CCOC(=O)CC(=O)N1CCSC1COc1ccccc1OC (stereo unspecified) [Moguisteine],99.2% and 102%,97.3,98.3,108,100,105,105,92
Nc1nc2[nH]cnc2c(=S)[nH]1 [Thioguanine],25.9% and 28.5%,26.8,46.3,37.5,35.2,23,13.5,20.5
Nc1ncn([C@H]2C[C@H](O)[C@@H](CO)O2)c(=O)n1 [Decitabine],77.9% and 88.9%,80.9,69.5,73.8,47.4,39.7,54.4,58.2
